The source made the active and inactive calls. No stated cut-off is given here; in the data, active means fold change mostly below about -2 (no sharp cut-off); inactive means mostly above about -1.8.

The test can be described thus: TERT promoter activity modulators, primary screen, cell-based, luciferase reporter, human (AID 1259240). The note with it: A2780 TERT promoter luciferase reporter, 16 h; at 20 µM, fold versus average of vehicle-only wells. In general terms: In a reporter assay the amount or activity of a reporter protein is the signal.
On to `Cn1c(=O)c2c(SCC(=O)Nc3ccc4c(c3)OCO4)nc(-c3ccco3)nc2n(C)c1=O`, for which the fold change is 1.03 (inactive).

As for `Cc1ccc(OCc2nc(-c3ccc(-n4cccc4)cc3)no2)cc1C`, the fold change is -2.34 (active).

In the case of `O=C(Cn1nc(C(F)F)cc1C1CC1)N1CCCC1`, the fold change was 1.2 (inactive).

In the case of `O=c1/c(=C/c2cn(-c3ccccc3)nc2-c2ccccc2)sc2nc(-c3ccco3)nn12`, the fold change is 1.18 (inactive).

`O=C(COc1ccc(Cl)cc1)Nc1ccc2nc3n(c(=O)c2c1)CCCCC3`: the fold change was -1.27 (inactive).

For `CC(=O)Oc1ccc(/C=c2\sc3nc(-c4ccco4)nn3c2=O)cc1`, the fold change was -1.31 (inactive).

Take `O=C1SC(Nc2ccccc2F)C(=O)N1c1ccccc1` (stereo not given): the fold change is 1.65 (inactive).

With `Cc1nc2cc(-c3ccccc3)nn2c(C)c1CCC(=O)NC(C)CCc1ccco1` (stereo not given), the fold change is -2.05 (active).

With `O=C(CN1C(=O)COc2ccc(S(=O)(=O)N3CCOCC3)cc21)N1CCOCC1`, the fold change was -2.24 (active).

In the case of `COc1ccc(OC)c(NC(=O)CSc2nc(-c3cccs3)nc3c2c(=O)n(C)c(=O)n3C)c1`, the fold change was 1.71 (inactive).

As to `O=C(Cn1c(=O)c2ccccc2n(CC(=O)Nc2ccc(F)cc2F)c1=O)NCc1ccco1`, the fold change is -2.2 (active).

As for `CCc1ccc2[nH]cc(S(=O)(=O)c3ccc(C)c(C)c3)c(=O)c2c1`, the fold change was 1.15 (inactive).

On to `CC1Cc2ccccc2N1S(=O)(=O)c1cccc2cccnc12` (stereo not given), for which the fold change was -2.15 (active).

Take `O=S1(=O)NC(=NC2CCCCCC2)c2ccccc21`: the outcome was inactive.

For `CCCN(CCC)c1c(NC2CCN(C(=O)OCC)CC2)c(=O)c1=O`, the fold change was -1.25 (inactive).

Regarding `C=CCN(C(=O)C1CCC(CNS(=O)(=O)c2cccc3nsnc23)CC1)C1CCCCC1` (stereo not given), the fold change was -1.05 (inactive).

As to `COCC(=O)N1N=C(c2ccc(NS(C)(=O)=O)cc2)CC1c1ccccc1` (stereo not given), the fold change was 1.13 (inactive).

For `CC1(C)CC(=O)c2sc(NC(=O)C(C)(C)C)nc2C1`, the fold change was 1.32 (inactive).

With `Cc1ccc2ccc(C(Nc3ccccn3)c3ccncc3)c(O)c2n1` (stereo not given), the fold change was -1.62 (inactive).

Regarding `CC(C)CCNS(=O)(=O)c1ccc2c(c1)n(C)c(=O)c(=O)n2C`, the fold change was 1.28 (inactive).

For `Cc1cc(=O)[nH]c(SCC(=O)c2c[nH]c3ccccc23)n1`, the result was inactive.

In the case of `CCC(=O)Nc1nc2nc(C(C)(C)C)cc(=O)n2[nH]1`, the fold change is -1.74 (inactive).

Turning to `Cc1cc(C(=O)Nc2ccc(F)cc2F)on1`, the fold change was 1.55 (inactive).

On to `CC(=O)N1CCC(N(C(=O)Nc2ccc(F)cc2)C2CCCC2)CC1`, for which the fold change was -1.02 (inactive).

Regarding `CC1CCCCC1NC(=O)CN(C)S(=O)(=O)c1ccc2c(c1)CCC(=O)N2` (stereo not given), the fold change was 1.04 (inactive).

In the case of `CCOC(=O)c1nn(-c2ccc(F)cc2)c(=O)c2c(NC(=O)CCCl)scc12`, the fold change is -3.04 (active).

Consider `O=C(c1cnc2ccccc2n1)N1CCn2c(nc3ccccc32)C1`, for which the fold change is 1.4 (inactive).

Turning to `Cc1cc(C)c2c(=O)n(CC(=O)NCCC3=CCCCC3)sc2n1`, the fold change was 1.18 (inactive).

On to `COc1cccc(/C=c2\sc3nc(-c4ccco4)nn3c2=O)c1OC`, for which the fold change is 1.43 (inactive).

With `CCN(CC)C(=O)C1=C(C)Nc2nc3ccccc3n2C1c1ccncc1` (stereo not given), the fold change is -1.02 (inactive).

`COc1ccc(OC)c(S(=O)(=O)c2cc3cccc(OC)c3oc2=O)c1`: the fold change is -1.07 (inactive).

Regarding `CSc1cccc(NC(=O)C2CCN(S(=O)(=O)c3ccc4c(c3)oc(=O)n4C)CC2)c1`, the fold change was -1.36 (inactive).

Turning to `O=C(NC1CCCCC1)c1cccc(NC2=NC3CS(=O)(=O)CC3S2)c1` (stereo not given), the fold change was -1.15 (inactive).

On to `Cn1c(=O)c2c(SCC(=O)Nc3ccc([N+](=O)[O-])cc3)nc(-c3ccc(F)cc3)nc2n(C)c1=O`, for which the fold change is 1.08 (inactive).

With `COc1ccc(C2=NN3C(C2)c2cc(Cl)ccc2OC3c2cccnc2)cc1` (stereo not given), the fold change was 1.37 (inactive).

For `CCOc1ccc(-n2c(C)c(C(C)=O)c3cc(OCC(N)=O)ccc32)cc1`, the fold change is -1.01 (inactive).

As for `c1cc2nncn2nc1N1CCN(C2CCCCC2)CC1`, the fold change was -1.21 (inactive).

As to `CC1CCCC(C)N1C(=O)CN1C(=O)COc2ccc(S(=O)(=O)N3CCCCCC3)cc21` (stereo not given), the fold change was -1.25 (inactive).

With `CCOC(=O)C1CCCN(c2c(NCCCN3CC(C)CC(C)C3)c(=O)c2=O)C1` (stereo not given), the fold change was -1.02 (inactive).

On to `COc1ccc(Nc2c(-c3ccc(C)o3)nc3ncccn23)cc1OC`, for which the fold change was -1.44 (inactive).

The values above are taken from PubChem BioAssay AID1259240 (Keith Lab, Institute of Cancer Science, University of …, 2017).
